# Compounds without any hit were thinned out: in the full panel of roughly 79,000, 15% have a hit. A number with no mark means an inactive call. Active and inactive are the calls of the source. No stated cut-off is given here; in the data, active means growth inhibition above about 70%; inactive means the rest.
# Assays:
# [1] = NCI Yeast Anticancer Drug Screen. Data for the rad52 strain (AID 147);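 further: 0% = growth of vehicle-treated control cultures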; settings: S. cerevisiae rad52 mutant growth inhibition, active compounds read high
# Outline: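 DNA repair-defective yeast; compound exposure; growth scored against vehicle controls.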
# [2] = NCI Yeast Anticancer Drug Screen. Data for the wt1 strain (AID 149);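 further: 0% = growth of vehicle-treated wt1 cultures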; settings: S. cerevisiae wt1 strain (SPY 50644) growth inhibition, active compounds read high
# Outline: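 The wt1 strain was treated with compounds, and growth was compared with vehicle-treated cultures to give inhibition.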
# [3] = NCI Yeast Anticancer Drug Screen. Data for the rad50EPP+ strain (AID 151);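 further: 0% = growth of vehicle-treated control cultures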; settings: S. cerevisiae rad50 mutant strain, active compounds read high
# Outline: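 rad50EPP+ yeast treated with test compounds. Readout: growth vs vehicle control.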
# [4] = NCI Yeast Anticancer Drug Screen. Data for the mgt1 strain (AID 153); settings: S. cerevisiae mgt1 mutant growth inhibition, active compounds read high
# Outline: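 Growth inhibition relative to vehicle controls was scored for the mgt1 yeast strain after compound exposure.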
# [5] = NCI Yeast Anticancer Drug Screen. Data for the rad50 strain (AID 155);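 further: 0% = growth of vehicle-only cultures of the same strain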; settings: S. cerevisiae rad50 strain growth inhibition, active compounds read high
# Outline: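 Cells are treated with compound, grown, and their growth is then scored against vehicle-only cultures of the same repair-deficient yeast strain.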
# [6] = NCI Yeast Anticancer Drug Screen. Data for the mec2-1 strain (AID 157); settings: S. cerevisiae mec2-1 strain, active compounds read high
# Outline: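 Growth inhibition is read against vehicle-treated controls after compound exposure of the mec2-1 yeast strain, which is defective in DNA damage repair or cell cycle control.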
# [7] = NCI Yeast Anticancer Drug Screen. Data for the rad14 strain (AID 159);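 further: 0% = growth of vehicle-treated control cultures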; settings: S. cerevisiae rad14 strain growth inhibition, active compounds read high
# Outline: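 Readout: yeast growth inhibition, referenced to vehicle-only cultures. Strain bears a defined alteration in DNA damage repair.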
# [8] = NCI Yeast Anticancer Drug Screen. Data for the sgs1 mgt1 strain (AID 161);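 further: 0% = growth of cultures given vehicle only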; settings: S. cerevisiae sgs1 mgt1 strain, active compounds read high
# Outline: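 Yeast cells carrying a defined DNA-repair defect were exposed to test compounds. Growth inhibition was measured relative to vehicle-treated controls.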
# [9] = NCI Yeast Anticancer Drug Screen. Data for the CLN2oe strain (AID 163);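 further: 0% = growth of vehicle-only control cultures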; settings: S. cerevisiae CLN2oe strain, active compounds read high
# Outline: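 Compound-treated yeast; growth vs vehicle ctrl = % inhibition. Genetically altered strain (cell-cycle control).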
# [10] = NCI Yeast Anticancer Drug Screen. Data for the cln2 rad14 strain (AID 165);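 further: 0% = growth equal to vehicle treated cultures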; settings: S. cerevisiae cln2 rad14 strain, active compounds read high
# Outline: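 Growth inhibition, relative to vehicle-treated controls, is the read-out. The test organism is a yeast strain with defined genetic alterations, cln2 rad14.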
# [11] = NCI Yeast Anticancer Drug Screen. Data for the bub3 strain (AID 167); settings: S. cerevisiae bub3 mutant strain, active compounds read high
# Outline: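 Part of a panel of yeast mutants defective in DNA damage repair or cell cycle regulation. Each strain is grown with compound, and inhibition is calculated relative to solvent-treated cultures.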
# [12] = NCI Yeast Anticancer Drug Screen. Data for the wt2 strain (AID 169);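 further: 0% = growth of vehicle-treated yeast cultures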; settings: S. cerevisiae wt2 strain growth inhibition, active compounds read high
# Outline: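 Compound exposure of yeast; growth compared with vehicle controls; inhibition reported.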
# [13] = NCI Yeast Anticancer Drug Screen. Data for the mlh1 strain (AID 171);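 further: 0% = growth of vehicle-treated control cultures of the same strain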; settings: S. cerevisiae mlh1 strain growth inhibition, active compounds read high
# Outline: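 Compounds are applied to a genetically altered yeast strain, and its growth is compared with that of vehicle-treated cultures to give percent inhibition.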
# [14] = NCI Yeast Anticancer Drug Screen. Data for the sgs1 strain (AID 173);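 further: 0% = growth of vehicle-only control cultures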; settings: S. cerevisiae sgs1 mutant, active compounds read high
# Outline: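 Compounds applied to genetically altered yeast; growth compared with vehicle-treated cultures to give % inhibition.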
# [15] = NCI Yeast Anticancer Drug Screen. Data for the mlh1 rad18 strain (AID 175); settings: S. cerevisiae mlh1 rad18 strain growth inhibition, active compounds read high
# Outline: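 Cells of a genetically altered yeast strain, deficient in DNA damage repair, were treated with compound. Their growth was then compared with that of vehicle-treated cultures to give inhibition.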
# [16] = NCI Yeast Anticancer Drug Screen. Data for the rad18 strain (AID 177); settings: S. cerevisiae rad18 mutant growth inhibition, active compounds read high
# Outline: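 Compounds are applied to a repair-deficient yeast strain, and growth is compared with that of vehicle-treated cultures to give percent inhibition.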
# [17] = at 5.0 µM (retest, dose inferred, filed as 0.5)
# [18] = at 50.0 µM (retest, dose inferred, filed as 5.0)
smiles,measurement,setting,value
CN(C)CCNc1cccc2sc3ccc(O)cc3c(=O)c12,growth inhibition,[1]; at 1.2 µM,0%
same,growth inhibition,[1]; at 3.7 µM,1%
same,growth inhibition,[1]; at 11.0 µM,10%
same,growth inhibition,[1]; at 33.0 µM,20%
same,growth inhibition,[1]; at 100.0 µM,43%
same,growth inhibition,[2]; at 1.2 µM,1%
same,growth inhibition,[2]; at 3.7 µM,6%
same,growth inhibition,[2]; at 11.0 µM,3%
same,growth inhibition,[2]; at 33.0 µM,4%
same,growth inhibition,[2]; at 100.0 µM,6%
same,growth inhibition,[3]; at 1.2 µM,2%
same,growth inhibition,[3]; at 3.7 µM,11%
same,growth inhibition,[3]; at 11.0 µM,15%
same,growth inhibition,[3]; at 33.0 µM,26%
same,growth inhibition,[3]; at 100.0 µM,33%
same,growth inhibition,[4]; at 1.2 µM,-1%
same,growth inhibition,[4]; at 3.7 µM,-5%
same,growth inhibition,[4]; at 11.0 µM,-3%
same,growth inhibition,[4]; at 33.0 µM,0%
same,growth inhibition,[4]; at 100.0 µM,6%
same,growth inhibition,[5]; at 1.2 µM,4%
same,growth inhibition,[5]; at 3.7 µM,6%
same,growth inhibition,[5]; [17],14%
same,growth inhibition,[5]; at 11.0 µM,11%
same,growth inhibition,[5]; at 33.0 µM,31%
same,growth inhibition,[5]; [18],90% (active)
same,growth inhibition,[5]; at 50.0 µM,87.8% (active)
same,growth inhibition,[5]; at 100.0 µM,47%
same,growth inhibition,[6]; at 1.2 µM,4%
same,growth inhibition,[6]; at 3.7 µM,5%
same,growth inhibition,[6]; [17],-1%
same,growth inhibition,[6]; at 11.0 µM,8%
same,growth inhibition,[6]; at 33.0 µM,9%
same,growth inhibition,[6]; [18],17%
same,growth inhibition,[6]; at 50.0 µM,18.5%
same,growth inhibition,[6]; at 100.0 µM,7%
same,growth inhibition,[7]; at 1.2 µM,-1%
same,growth inhibition,[7]; at 3.7 µM,1%
same,growth inhibition,[7]; at 11.0 µM,5%
same,growth inhibition,[7]; at 33.0 µM,12%
same,growth inhibition,[7]; at 100.0 µM,19%
same,growth inhibition,[8]; [17],1%
same,growth inhibition,[8]; [18],7%
same,growth inhibition,[8]; at 50.0 µM,48.1%
same,growth inhibition,[9]; at 1.2 µM,-6%
same,growth inhibition,[9]; at 3.7 µM,-11%
same,growth inhibition,[9]; at 11.0 µM,-8%
same,growth inhibition,[9]; at 33.0 µM,-5%
same,growth inhibition,[9]; at 100.0 µM,4%
same,growth inhibition,[10]; [17],3%
same,growth inhibition,[10]; [18],26%
same,growth inhibition,[10]; at 50.0 µM,45.5%
same,growth inhibition,[11]; at 1.2 µM,2%
same,growth inhibition,[11]; at 3.7 µM,-4%
same,growth inhibition,[11]; [17],1%
same,growth inhibition,[11]; at 11.0 µM,-1%
same,growth inhibition,[11]; at 33.0 µM,-2%
same,growth inhibition,[11]; [18],8%
same,growth inhibition,[11]; at 50.0 µM,36.2%
same,growth inhibition,[11]; at 100.0 µM,-4%
same,growth inhibition,[12]; at 1.2 µM,1%
same,growth inhibition,[12]; at 3.7 µM,-2%
same,growth inhibition,[12]; at 11.0 µM,0%
same,growth inhibition,[12]; at 33.0 µM,1%
same,growth inhibition,[12]; at 100.0 µM,4%
same,growth inhibition,[13]; at 1.2 µM,1%
same,growth inhibition,[13]; at 3.7 µM,3%
same,growth inhibition,[13]; at 11.0 µM,4%
same,growth inhibition,[13]; at 33.0 µM,4%
same,growth inhibition,[13]; at 100.0 µM,8%
same,growth inhibition,[14]; at 1.2 µM,-1%
same,growth inhibition,[14]; at 3.7 µM,-1%
same,growth inhibition,[14]; at 11.0 µM,2%
same,growth inhibition,[14]; at 33.0 µM,3%
same,growth inhibition,[14]; at 100.0 µM,3%
same,growth inhibition,[15]; [17],-3%
same,growth inhibition,[15]; [18],44%
same,growth inhibition,[15]; at 50.0 µM,66.5%
same,growth inhibition,[16]; at 1.2 µM,-2%
same,growth inhibition,[16]; at 3.7 µM,-2%
same,growth inhibition,[16]; at 11.0 µM,-1%
same,growth inhibition,[16]; at 33.0 µM,1%
same,growth inhibition,[16]; at 100.0 µM,5%
